Test results reported in ChEMBL document CHEMBL1961873, “Compounds: GSK PKIS; Assays: Nanosyn kinase panel” (2012).

Legend:
[1] = target: Sphingosine kinase 1 (Homo sapiens) (UniProt Q9NYA1); conditions: at 1 µM;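 also: mean SPHK1 inhibition value reported from the GSK PKIS kinase panel screen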
[2] = target: T1, Sphingosine kinase 2 (Homo sapiens) (UniProt Q9NRA0); conditions: at 0.1 µM
T1 sequence (whole entry): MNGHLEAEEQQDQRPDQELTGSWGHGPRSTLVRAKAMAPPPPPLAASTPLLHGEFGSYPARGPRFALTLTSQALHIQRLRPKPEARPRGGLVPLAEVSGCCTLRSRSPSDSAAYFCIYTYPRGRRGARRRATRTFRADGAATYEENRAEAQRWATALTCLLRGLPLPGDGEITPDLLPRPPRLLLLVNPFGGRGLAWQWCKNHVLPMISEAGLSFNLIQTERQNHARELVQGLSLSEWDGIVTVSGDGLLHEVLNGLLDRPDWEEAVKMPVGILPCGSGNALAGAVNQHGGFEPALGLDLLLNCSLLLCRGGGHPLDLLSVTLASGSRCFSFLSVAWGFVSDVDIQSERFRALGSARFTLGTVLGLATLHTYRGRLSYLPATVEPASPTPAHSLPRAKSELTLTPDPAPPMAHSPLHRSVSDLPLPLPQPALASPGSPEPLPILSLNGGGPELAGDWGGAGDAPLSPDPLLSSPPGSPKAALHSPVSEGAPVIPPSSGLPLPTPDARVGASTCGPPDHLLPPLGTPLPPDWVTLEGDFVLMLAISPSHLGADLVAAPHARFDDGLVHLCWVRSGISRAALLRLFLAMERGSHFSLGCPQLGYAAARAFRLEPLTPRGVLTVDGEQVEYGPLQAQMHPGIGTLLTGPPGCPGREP

[3] = target: T1, Sphingosine kinase 2 (Homo sapiens); conditions: at 1 µM
[4] = target: Casein kinase II subunit alpha (Homo sapiens) (UniProt P68400); conditions: at 0.1 µM
Chain of Casein kinase II subunit alpha (Homo sapiens) (P68400 whole entry, looked up): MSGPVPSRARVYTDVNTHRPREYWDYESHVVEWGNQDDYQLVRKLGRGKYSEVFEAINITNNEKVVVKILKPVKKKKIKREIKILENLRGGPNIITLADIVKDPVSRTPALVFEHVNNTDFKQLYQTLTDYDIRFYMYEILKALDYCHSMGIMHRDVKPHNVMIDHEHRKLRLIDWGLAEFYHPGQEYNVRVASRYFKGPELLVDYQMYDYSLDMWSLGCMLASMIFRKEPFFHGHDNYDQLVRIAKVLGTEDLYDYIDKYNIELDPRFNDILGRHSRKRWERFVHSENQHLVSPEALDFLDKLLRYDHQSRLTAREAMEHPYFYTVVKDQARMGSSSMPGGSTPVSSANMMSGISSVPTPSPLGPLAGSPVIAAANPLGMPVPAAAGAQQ

[5] = target: Casein kinase II subunit alpha (Homo sapiens) (UniProt P68400); conditions: at 1 µM
[6] = target: T2, Inhibitor of nuclear factor kappa-B kinase subunit alpha (Homo sapiens) (UniProt O15111); conditions: at 0.1 µM
T2 sequence (whole entry): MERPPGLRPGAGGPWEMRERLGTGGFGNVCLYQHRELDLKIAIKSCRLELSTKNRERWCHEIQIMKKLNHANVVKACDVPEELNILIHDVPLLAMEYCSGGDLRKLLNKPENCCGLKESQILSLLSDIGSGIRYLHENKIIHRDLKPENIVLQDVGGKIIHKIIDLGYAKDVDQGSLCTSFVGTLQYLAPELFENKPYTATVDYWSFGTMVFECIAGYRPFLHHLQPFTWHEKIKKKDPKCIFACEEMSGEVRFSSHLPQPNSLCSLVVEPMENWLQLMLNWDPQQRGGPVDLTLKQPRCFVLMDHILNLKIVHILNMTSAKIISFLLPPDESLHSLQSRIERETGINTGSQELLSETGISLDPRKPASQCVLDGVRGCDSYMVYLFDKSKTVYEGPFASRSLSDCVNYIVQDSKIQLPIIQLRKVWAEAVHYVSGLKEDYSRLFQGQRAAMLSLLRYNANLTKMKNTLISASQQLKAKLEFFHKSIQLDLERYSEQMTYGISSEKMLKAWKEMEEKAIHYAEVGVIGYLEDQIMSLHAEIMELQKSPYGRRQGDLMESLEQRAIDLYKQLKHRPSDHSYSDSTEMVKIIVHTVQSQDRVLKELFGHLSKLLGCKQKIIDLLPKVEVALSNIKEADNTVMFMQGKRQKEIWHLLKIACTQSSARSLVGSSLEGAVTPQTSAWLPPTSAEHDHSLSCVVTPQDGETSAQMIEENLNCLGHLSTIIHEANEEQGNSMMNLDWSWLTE

[7] = target: T2, Inhibitor of nuclear factor kappa-B kinase subunit alpha (Homo sapiens); conditions: at 1 µM
[8] = target: T3, Inhibitor of nuclear factor kappa-B kinase subunit beta (Homo sapiens) (UniProt O14920); conditions: at 0.1 µM
T3 sequence (whole entry): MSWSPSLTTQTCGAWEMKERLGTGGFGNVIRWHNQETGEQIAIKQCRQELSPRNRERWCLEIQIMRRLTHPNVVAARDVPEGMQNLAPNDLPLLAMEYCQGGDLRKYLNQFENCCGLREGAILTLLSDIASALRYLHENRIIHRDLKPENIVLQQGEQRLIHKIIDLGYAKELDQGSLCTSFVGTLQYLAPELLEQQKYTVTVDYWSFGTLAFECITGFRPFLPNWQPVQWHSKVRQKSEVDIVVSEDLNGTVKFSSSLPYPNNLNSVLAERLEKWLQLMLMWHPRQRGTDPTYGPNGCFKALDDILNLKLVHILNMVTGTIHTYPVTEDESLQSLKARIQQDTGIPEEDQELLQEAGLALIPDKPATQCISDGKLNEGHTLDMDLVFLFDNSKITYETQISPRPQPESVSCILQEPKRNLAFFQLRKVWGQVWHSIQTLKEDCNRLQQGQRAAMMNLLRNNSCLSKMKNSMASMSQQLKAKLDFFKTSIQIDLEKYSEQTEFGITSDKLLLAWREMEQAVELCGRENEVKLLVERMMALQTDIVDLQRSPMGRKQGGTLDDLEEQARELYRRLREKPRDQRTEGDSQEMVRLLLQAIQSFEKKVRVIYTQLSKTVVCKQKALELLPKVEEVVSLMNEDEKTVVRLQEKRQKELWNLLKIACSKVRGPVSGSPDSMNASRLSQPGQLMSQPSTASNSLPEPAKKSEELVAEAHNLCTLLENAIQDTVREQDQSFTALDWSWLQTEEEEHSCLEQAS

[9] = target: T3, Inhibitor of nuclear factor kappa-B kinase subunit beta (Homo sapiens); conditions: at 1 µM
[10] = target: T4, Inhibitor of nuclear factor kappa-B kinase subunit epsilon (Homo sapiens) (UniProt Q14164); conditions: at 0.1 µM
T4 sequence (whole entry): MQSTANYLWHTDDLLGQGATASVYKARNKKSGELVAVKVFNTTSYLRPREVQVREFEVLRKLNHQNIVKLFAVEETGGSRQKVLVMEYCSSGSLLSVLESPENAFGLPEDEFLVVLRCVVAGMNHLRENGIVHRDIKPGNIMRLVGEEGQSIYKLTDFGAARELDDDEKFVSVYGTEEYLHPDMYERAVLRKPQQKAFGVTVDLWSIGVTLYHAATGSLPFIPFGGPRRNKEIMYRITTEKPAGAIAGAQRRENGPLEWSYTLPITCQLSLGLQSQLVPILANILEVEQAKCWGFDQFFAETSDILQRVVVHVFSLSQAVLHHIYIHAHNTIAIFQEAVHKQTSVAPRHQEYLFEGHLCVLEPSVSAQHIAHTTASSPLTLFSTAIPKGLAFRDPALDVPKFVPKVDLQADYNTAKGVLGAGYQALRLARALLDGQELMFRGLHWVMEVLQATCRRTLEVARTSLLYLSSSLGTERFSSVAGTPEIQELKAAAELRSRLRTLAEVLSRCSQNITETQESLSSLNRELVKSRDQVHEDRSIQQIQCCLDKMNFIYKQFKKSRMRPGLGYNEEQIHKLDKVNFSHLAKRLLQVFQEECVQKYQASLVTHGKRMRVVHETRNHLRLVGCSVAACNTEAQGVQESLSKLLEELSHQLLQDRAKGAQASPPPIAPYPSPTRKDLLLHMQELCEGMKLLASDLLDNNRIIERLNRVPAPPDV

[11] = target: T4, Inhibitor of nuclear factor kappa-B kinase subunit epsilon (Homo sapiens); conditions: at 1 µM
[12] = target: T5, Serine/threonine-protein kinase Nek1 (Homo sapiens) (UniProt Q96PY6); conditions: at 0.1 µM
T5 sequence (whole entry): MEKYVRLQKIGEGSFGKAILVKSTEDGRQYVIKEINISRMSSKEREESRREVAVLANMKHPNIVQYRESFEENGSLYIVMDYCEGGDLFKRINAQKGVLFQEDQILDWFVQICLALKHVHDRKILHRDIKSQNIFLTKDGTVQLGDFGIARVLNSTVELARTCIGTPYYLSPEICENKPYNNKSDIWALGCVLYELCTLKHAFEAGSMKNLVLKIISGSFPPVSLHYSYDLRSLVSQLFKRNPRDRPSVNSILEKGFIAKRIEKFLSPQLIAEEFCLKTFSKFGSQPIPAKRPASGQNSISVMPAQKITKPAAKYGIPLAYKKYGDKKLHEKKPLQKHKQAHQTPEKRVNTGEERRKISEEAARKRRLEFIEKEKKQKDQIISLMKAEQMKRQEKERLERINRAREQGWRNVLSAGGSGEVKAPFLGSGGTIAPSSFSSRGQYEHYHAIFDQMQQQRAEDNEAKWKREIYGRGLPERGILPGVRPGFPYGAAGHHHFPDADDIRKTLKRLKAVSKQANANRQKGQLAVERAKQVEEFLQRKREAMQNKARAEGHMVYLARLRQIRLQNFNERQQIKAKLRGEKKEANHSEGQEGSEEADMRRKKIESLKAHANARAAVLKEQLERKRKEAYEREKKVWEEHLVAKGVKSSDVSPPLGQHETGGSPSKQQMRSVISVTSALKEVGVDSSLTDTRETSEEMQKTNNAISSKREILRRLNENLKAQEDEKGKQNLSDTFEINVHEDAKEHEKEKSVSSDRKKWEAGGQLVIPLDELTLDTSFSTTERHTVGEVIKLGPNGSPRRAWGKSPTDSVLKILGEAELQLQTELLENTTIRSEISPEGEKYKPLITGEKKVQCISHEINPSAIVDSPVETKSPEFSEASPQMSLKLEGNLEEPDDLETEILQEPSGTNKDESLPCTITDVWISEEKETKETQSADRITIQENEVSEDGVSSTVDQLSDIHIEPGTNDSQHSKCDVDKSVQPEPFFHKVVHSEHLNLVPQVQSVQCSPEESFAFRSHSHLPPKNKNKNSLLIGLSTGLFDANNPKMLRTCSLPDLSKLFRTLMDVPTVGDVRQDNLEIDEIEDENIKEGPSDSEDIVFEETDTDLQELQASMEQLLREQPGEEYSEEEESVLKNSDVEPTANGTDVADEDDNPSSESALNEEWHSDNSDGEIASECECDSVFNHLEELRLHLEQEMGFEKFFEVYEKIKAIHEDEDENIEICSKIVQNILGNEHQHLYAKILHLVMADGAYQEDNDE

[13] = target: T5, Serine/threonine-protein kinase Nek1 (Homo sapiens); conditions: at 1 µM
[14] = target: T6, Serine/threonine-protein kinase Nek2 (Homo sapiens) (UniProt P51955); conditions: at 0.1 µM
T6 sequence (whole entry): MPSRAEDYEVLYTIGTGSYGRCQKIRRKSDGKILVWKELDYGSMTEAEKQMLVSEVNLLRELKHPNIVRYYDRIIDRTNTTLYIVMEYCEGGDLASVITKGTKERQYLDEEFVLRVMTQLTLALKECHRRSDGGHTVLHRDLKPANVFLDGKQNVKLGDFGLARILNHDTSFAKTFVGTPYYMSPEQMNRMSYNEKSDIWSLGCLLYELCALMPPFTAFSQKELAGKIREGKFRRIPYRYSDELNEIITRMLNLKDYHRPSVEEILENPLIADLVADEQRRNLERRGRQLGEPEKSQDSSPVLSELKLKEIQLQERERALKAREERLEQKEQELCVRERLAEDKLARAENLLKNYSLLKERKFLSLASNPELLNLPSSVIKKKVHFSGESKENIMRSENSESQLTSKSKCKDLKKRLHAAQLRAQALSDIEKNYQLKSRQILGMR

[15] = target: T6, Serine/threonine-protein kinase Nek2 (Homo sapiens); conditions: at 1 µM
[16] = target: Serine/threonine-protein kinase Nek6 (Homo sapiens) (UniProt Q9HC98); conditions: at 0.1 µM
Chain of Serine/threonine-protein kinase Nek6 (Homo sapiens) (Q9HC98 whole entry): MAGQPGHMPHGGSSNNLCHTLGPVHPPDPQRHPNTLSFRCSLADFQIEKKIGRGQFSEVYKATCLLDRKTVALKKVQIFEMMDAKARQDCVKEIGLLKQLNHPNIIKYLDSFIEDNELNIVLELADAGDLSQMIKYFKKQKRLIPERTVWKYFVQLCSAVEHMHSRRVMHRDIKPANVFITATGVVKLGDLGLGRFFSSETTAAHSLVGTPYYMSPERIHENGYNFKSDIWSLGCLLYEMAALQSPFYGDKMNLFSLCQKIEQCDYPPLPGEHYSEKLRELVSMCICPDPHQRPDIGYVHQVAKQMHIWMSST

[17] = target: Serine/threonine-protein kinase Nek6 (Homo sapiens) (UniProt Q9HC98); conditions: at 1 µM
[18] = target: Serine/threonine-protein kinase Nek7 (Homo sapiens) (UniProt Q8TDX7); conditions: at 0.1 µM
Chain of Serine/threonine-protein kinase Nek7 (Homo sapiens) (Q8TDX7 whole entry, looked up): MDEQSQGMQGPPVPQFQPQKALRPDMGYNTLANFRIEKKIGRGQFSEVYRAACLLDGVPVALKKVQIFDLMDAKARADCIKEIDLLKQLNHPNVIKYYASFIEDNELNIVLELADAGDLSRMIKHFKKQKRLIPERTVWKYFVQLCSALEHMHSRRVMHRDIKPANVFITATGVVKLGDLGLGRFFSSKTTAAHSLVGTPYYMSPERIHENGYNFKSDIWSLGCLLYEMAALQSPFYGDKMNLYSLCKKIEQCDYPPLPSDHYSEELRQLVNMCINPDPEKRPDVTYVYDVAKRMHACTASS

[19] = target: Serine/threonine-protein kinase Nek7 (Homo sapiens) (UniProt Q8TDX7); conditions: at 1 µM
[20] = target: T7, Serine/threonine-protein kinase Nek9 (Homo sapiens) (UniProt Q8TD19); conditions: at 0.1 µM;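 also: reported value is the mean percent inhibition of NEK9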
T7 sequence (whole entry): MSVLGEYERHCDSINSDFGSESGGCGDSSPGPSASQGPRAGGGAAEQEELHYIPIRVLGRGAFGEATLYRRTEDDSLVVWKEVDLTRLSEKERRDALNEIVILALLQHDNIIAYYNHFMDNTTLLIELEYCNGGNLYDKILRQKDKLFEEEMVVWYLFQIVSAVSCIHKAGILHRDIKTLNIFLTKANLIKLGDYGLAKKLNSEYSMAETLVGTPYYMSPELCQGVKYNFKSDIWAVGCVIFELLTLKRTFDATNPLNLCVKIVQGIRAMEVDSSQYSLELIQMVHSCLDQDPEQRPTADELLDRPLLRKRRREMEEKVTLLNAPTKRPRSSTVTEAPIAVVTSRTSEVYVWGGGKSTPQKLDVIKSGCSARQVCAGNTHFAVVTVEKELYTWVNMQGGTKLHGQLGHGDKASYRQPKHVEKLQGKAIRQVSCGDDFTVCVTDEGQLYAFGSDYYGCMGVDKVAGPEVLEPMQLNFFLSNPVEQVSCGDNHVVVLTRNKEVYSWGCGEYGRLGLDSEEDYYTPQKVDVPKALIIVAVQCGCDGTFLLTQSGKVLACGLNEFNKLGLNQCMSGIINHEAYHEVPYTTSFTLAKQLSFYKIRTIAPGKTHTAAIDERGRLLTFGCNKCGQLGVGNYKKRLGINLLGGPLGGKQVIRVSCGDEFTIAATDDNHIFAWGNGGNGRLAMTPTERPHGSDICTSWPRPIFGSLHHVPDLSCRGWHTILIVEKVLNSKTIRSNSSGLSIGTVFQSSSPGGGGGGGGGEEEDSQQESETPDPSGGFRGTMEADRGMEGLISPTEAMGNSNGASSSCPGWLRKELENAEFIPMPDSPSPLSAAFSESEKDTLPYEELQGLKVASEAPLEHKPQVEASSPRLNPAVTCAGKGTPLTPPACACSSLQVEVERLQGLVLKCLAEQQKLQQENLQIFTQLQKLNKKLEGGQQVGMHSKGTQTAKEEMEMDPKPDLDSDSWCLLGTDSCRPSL

Chain of Sphingosine kinase 1 (Homo sapiens) (Q9NYA1 whole entry): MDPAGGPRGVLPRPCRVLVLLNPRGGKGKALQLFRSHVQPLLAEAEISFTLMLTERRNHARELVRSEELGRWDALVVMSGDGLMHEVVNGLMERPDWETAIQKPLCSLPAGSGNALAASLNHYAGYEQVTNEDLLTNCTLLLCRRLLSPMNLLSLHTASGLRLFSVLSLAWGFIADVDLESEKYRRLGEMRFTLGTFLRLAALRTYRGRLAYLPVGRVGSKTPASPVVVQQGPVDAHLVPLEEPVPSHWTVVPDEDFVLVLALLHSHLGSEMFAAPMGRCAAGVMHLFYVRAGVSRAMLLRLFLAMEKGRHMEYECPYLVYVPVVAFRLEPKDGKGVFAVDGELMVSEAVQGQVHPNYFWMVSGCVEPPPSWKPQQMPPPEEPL

NS(=O)(=O)c1cccc(-c2ccc3c(NC(=O)C4CC4)n[nH]c3c2)c1
inhibition [1]: 2.86%
inhibition [2]: 0.74%
inhibition [3]: -0.18%
inhibition [4]: 0.11%
inhibition [5]: -0.44%
inhibition [6]: 11.4%
inhibition [7]: 5.2%
inhibition [8]: -0.49%
inhibition [9]: -1.55%
inhibition [10]: -4.07%
inhibition [11]: -3.2%
inhibition [12]: -0.9%
inhibition [13]: -0.76%
inhibition [14]: -1.41%
inhibition [15]: -0.18%
inhibition [16]: -1.88%
inhibition [17]: -0.37%
inhibition [18]: 1.22%
inhibition [19]: -2.64%
inhibition [20]: 4.44%

CCCN1CCC=C(c2ccc(Nc3nc(Nc4ccccc4C(N)=O)c4cc[nH]c4n3)c(C)c2)C1
inhibition [1]: 1.28%
inhibition [2]: -1.02%
inhibition [3]: 0.04%
inhibition [4]: 33.7%
inhibition [5]: 72%
inhibition [6]: 13.6%
inhibition [7]: 16%
inhibition [8]: 5.1%
inhibition [9]: 8.74%
inhibition [10]: 9.65%
inhibition [11]: 10.3%
inhibition [12]: 3.93%
inhibition [13]: 8.78%
inhibition [14]: 6.91%
inhibition [15]: 7.52%
inhibition [16]: 0.8%
inhibition [17]: 5.18%
inhibition [18]: 4.64%
inhibition [19]: 14%
inhibition [20]: 7.78%
